Experiment [1] can be described thus: ACEA_AR_agonist_AUC_viability: ACEA Biosciences xCELLigence Real-Time Cell Analysis on Androgen Receptor Agonism for Viability (AID 2283775).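 On AC50: viability read 80 hours after compound addition.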 In outline:
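22Rv1 cells; impedance growth kinetics; 8-pt 1:4 dilutions from 100 uM top final, ≤0.5% DMSO; n = 2; 80 h read; AUC viability, loss-of-signal vs DMSO.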

The nature of experiment [2]: ACEA_AR_antagonist_AUC_viability: ACEA Biosciences xCELLigence Real-Time Cell Analysis on Androgen Receptor Antagonism for Viability (AID 2283776).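 Further: 22Rv1 human prostate cancer cells growing on impedance electrode plates; hits lower the growth signal relative to DMSO meaning cytotoxicity.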 In outline: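 Impedance read-out (RT-CES): area under growth curve at 80 h post-dose, loss of signal scored vs DMSO baseline. 22Rv1 cells; 8-pt 1:4 series, top 100 uM final, ≤0.5% DMSO; biological duplicate.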
The nature of experiment [3]: ACEA_ER_AUC_viability: ACEA Biosciences xCELLigence Real-Time Cell Analysis on Estrogen Receptor Agonism for Viability (AID 2283782).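 Further: hit means loss of impedance signal meaning reduced cell growth or viability.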 In a few lines:
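Continuous-exposure impedance cell analysis uses T-47D cells in charcoal-stripped serum, eight 1:4 dilutions topping at 100 uM final, biological duplicate. Area under the growth curve at 80 h is fitted against DMSO baseline.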

Experiment [4] has as its system chicken Androgen Receptor (AR), gene 422165. Description: ATG_chAR_XSP1: Attagene TRANS-FACTORIAL Multi-Species (XSP1) HepG2 Assay for chicken Androgen Receptor (AR) (AID 2283768). In outline: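 Reporter mRNA read by RT-PCR with fluorescent labelling and capillary electrophoresis 24 h after chemical dosing of transiently transfected HepG2 cells. Chicken AR-Gal4 chimera, partially stimulated with 3 nM 6-alpha-fluorotestosterone; activity fitted upward relative to DMSO.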

Experiment [5] addresses zebrafish Estrogen Receptor (ESR1), esr1 (gene 259252) (UniProt P57717). Description: ATG_zfER1_XSP1: Attagene TRANS-FACTORIAL Multi-Species (XSP1) HepG2 Assay for zebrafish Estrogen Receptor (ESR1) (AID 2283772). In a few lines:
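HepG2 cells transiently transfected with a GAL4-UAS reporter and chimeric zebrafish ER-Gal4, dosed 24 h with 3 nM 6-alpha-fluorotestosterone present. Reporter mRNA measured by RT-PCR and capillary electrophoresis; gain of signal versus DMSO.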

In experiment [6] the test system is zebrafish Estrogen Receptor (ESR2B), gene 317733. Description: ATG_zfER2b_XSP1: Attagene TRANS-FACTORIAL Multi-Species (XSP1) HepG2 Assay for zebrafish Estrogen Receptor (ESR2B) (AID 2283773). In outline: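 Human hepatoma HepG2, transiently transfected with multi-reporter units; exogenous zebrafish ESR2B-Gal4 activity measured. Exposure 24 h alongside 3 nM 6-alpha-fluorotestosterone to partly stimulate AR.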

The subject of experiment [7] is frog Estrogen Receptor (ESR2), gene 100174814. Description: ATG_frER2_XSP1: Attagene TRANS-FACTORIAL Multi-Species (XSP1) HepG2 Assay for frog Estrogen Receptor (ESR2) (AID 2283774). In a few lines:
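Multiplexed TRANS-format reporter assay in human hepatoma HepG2: chimeric nuclear receptor-Gal4 activity reported as mRNA induction at 24 h, detected by fluorescent RT-PCR products on capillary electrophoresis and fitted upward from DMSO baseline.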

The test system of experiment [8] is frog Estrogen Receptor (ESR1), gene 398734. Description: ATG_frER1_XSP1: Attagene TRANS-FACTORIAL Multi-Species (XSP1) HepG2 Assay for frog Estrogen Receptor (ESR1) (AID 2283777). In a few lines: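 After transient transfection and 24 h compound treatment, total RNA from HepG2 cells was reverse-transcribed, amplified, FAM-labeled and resolved by capillary electrophoresis. Signal increases were fitted against DMSO controls.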

The test system of experiment [9] is zebrafish Estrogen Receptor (ESR2A), gene 317734. Description: ATG_zfER2a_XSP1: Attagene TRANS-FACTORIAL Multi-Species (XSP1) HepG2 Assay for zebrafish Estrogen Receptor (ESR2A) (AID 2283778). In a few lines:
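Gain-of-signal reporter transcription readout from GAL4-UAS units in transiently transfected HepG2 cells, 24 h exposure, 3 nM 6-alpha-fluorotestosterone co-present. Detection by RT-PCR with capillary electrophoresis fluorescence.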

For experiment [10], the target named is chicken Estrogen Receptor (ESR1), ESR1 (gene 396099) (UniProt P06212). Description: ATG_chERa_XSP1: Attagene TRANS-FACTORIAL Multi-Species (XSP1) HepG2 Assay for chicken Estrogen Receptor (ESR1) (AID 2283779). In outline: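 Gain-of-signal reporter transcription, relative to DMSO, was scored in transiently transfected HepG2 cells after a 24 h dose. Fluorescence intensity of amplified, digested reporter cDNA fragments served as the endpoint.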

For experiment [11], the system named is turtle Estrogen Receptor (ESR1), gene 101933533. Description: ATG_trERa_XSP1: Attagene TRANS-FACTORIAL Multi-Species (XSP1) HepG2 Assay for turtle Estrogen Receptor (ESR1) (AID 2283781). In outline: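 Cell-based chimeric NR-Gal4 transactivation; HepG2; 24 h dosing; mRNA reporter detected by RT-PCR and capillary electrophoresis fluorescence.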
The subject of experiment [12] is turtle Androgen Receptor (AR), gene 101947425. Description: ATG_trAR_XSP1: Attagene TRANS-FACTORIAL Multi-Species (XSP1) HepG2 Assay for turtle Androgen Receptor (AR) (AID 2283786). In outline:
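Partial androgen stimulation is provided by 3 nM 6-alpha-fluorotestosterone in a multi-species trans-factorial panel expressing a turtle AR–GAL4 fusion in HepG2. After 24 h, reporter mRNA is measured by RT-PCR and capillary electrophoresis and fitted upward against DMSO.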

The nature of experiment [13]: ATG_M_06_XSP1: Attagene TRANS-FACTORIAL Multi-Species (XSP1) HepG2 Assay for M06 Transcription Factor (Internal Marker) (AID 2283790). In outline:
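This background-control readout tracks M06 reporter mRNA, measured by RT-PCR and capillary electrophoresis. HepG2 cells transiently carrying the GAL4-UAS reporter panel were dosed for 24 h with 3 nM 6-alpha-fluorotestosterone added for partial AR stimulation; increases were scored relative to DMSO.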

The target in experiment [14] is Luciferin 4-monooxygenase (Photinus pyralis) (UniProt P08659). Description: CCTE_Simmons_QuantiLum_inhib_2: CCTE's Firefly Luciferase Inhibition Assay, Simmons Lab (AID 2283767).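 On AC50: potency for inhibitors that lower luciferase luminescence relative to DMSO.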 In outline: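 Eight test concentrations, 5 nM up to 87.5 uM final, preincubated 30min at 37C in the dark with purified luciferase (0.5% DMSO final). Detection reagent (150uM D-luciferin, 147uM dATP, 75uM CoA, pH 7.8) injected per well before kinetic luminescence read; three replicates.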

Experiment [15] in a line: STM_H9_NormalizedViability: Cytotoxicity Assessment at 120 hours in the Stemina devTOX quickPredict H9 human embryonic stem cell (hESC)-based Assay (AID 2283784). In a few lines:
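Viability endpoint: background-corrected CellTiter-Fluor RFU expressed relative to the 0.1% DMSO mean on each plate. Undifferentiated H9 cells were treated with daily re-dosing and media change, and loss of signal was fitted.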

The target of experiment [16] is AR (gene 367) (UniProt P10275). Description: ACEA_AR_antagonist_80hr: ACEA Biosciences xCELLigence Real-Time Cell Analysis on Androgen Receptor Antagonism for Proliferation (AID 2283787).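 Further: 22Rv1 human prostate cancer cells with growth followed by electrical impedance; hits lower the impedance growth signal relative to DMSO.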 In outline:
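Using 22Rv1 cells held in assay medium, we dosed compounds (100 uM maximum final, 1:4 serial, eight points, 0.5% DMSO at top) and recorded cell-electrode impedance; the 80 hr timepoint was analyzed against DMSO.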

Experiment [17] has as its target AR (gene 367) (UniProt P10275). Description: ACEA_AR_agonist_80hr: ACEA Biosciences xCELLigence Real-Time Cell Analysis on Androgen Receptor Agonism for Proliferation (AID 2283783).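 Further: hits increase impedance growth signal above DMSO baseline.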 In a few lines:
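Real-time cell-growth kinetics were recorded by electrode impedance in 22Rv1 cells exposed to test chemicals up to 100 uM final; the 80 h timepoint served as the readout, fitted upward relative to DMSO controls, in biological duplicate.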

Results filed as inconclusive are left out. Active and inactive are the calls of the source. How the source made its calls: active means hit-call score of the fitted dose curve at least 0.9, where 1 is the maximum; inconclusive means response in the unintended direction; inactive means score below 0.9.

Our source for the AC50 and outcome values is PubChem BioAssay (EPA / NIEHS).

Luciferin 4-monooxygenase (Photinus pyralis), sequence (P08659 whole entry, looked up): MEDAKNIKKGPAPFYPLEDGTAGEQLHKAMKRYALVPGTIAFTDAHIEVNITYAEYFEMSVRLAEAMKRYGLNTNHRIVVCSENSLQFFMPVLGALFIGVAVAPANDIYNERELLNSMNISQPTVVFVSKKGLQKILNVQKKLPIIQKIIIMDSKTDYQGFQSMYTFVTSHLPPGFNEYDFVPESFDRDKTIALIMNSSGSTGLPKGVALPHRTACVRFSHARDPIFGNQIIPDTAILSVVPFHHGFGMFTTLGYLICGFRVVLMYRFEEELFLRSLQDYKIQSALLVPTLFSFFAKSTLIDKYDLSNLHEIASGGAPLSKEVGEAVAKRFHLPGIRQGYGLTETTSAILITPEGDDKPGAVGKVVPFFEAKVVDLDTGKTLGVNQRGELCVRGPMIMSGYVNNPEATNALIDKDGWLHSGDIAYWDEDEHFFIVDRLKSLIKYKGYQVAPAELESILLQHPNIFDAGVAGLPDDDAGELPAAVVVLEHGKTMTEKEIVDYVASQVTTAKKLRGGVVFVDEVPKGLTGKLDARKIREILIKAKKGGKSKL
AR (gene 367), sequence (P10275 whole entry, looked up): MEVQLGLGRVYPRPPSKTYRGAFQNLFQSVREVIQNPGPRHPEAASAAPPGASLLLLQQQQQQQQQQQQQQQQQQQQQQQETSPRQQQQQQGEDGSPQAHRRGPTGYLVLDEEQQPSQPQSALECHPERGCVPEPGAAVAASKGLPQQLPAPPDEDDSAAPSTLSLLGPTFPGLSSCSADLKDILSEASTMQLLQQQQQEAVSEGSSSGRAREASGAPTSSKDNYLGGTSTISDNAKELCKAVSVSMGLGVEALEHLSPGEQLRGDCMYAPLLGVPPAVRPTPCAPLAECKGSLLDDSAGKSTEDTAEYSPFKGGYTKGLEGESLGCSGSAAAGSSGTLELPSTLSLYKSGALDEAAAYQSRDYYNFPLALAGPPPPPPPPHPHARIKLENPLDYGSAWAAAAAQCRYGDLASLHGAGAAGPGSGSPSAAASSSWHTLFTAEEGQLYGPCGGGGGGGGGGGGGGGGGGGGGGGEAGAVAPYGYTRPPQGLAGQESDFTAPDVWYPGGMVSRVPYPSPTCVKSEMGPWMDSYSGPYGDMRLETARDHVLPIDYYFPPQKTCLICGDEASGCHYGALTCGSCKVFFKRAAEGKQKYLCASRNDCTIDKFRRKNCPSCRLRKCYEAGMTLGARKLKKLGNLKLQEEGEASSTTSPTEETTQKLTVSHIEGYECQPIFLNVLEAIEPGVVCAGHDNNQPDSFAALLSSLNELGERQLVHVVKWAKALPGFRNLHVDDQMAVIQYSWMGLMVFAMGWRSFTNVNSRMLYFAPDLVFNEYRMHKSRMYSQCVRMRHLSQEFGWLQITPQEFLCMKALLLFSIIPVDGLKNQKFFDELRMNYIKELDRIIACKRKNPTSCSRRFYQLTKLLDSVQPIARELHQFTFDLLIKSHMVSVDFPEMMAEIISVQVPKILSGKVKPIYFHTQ
zebrafish Estrogen Receptor (ESR1), esr1 (gene 259252), sequence (P57717 whole entry, looked up, the tested form may be a part): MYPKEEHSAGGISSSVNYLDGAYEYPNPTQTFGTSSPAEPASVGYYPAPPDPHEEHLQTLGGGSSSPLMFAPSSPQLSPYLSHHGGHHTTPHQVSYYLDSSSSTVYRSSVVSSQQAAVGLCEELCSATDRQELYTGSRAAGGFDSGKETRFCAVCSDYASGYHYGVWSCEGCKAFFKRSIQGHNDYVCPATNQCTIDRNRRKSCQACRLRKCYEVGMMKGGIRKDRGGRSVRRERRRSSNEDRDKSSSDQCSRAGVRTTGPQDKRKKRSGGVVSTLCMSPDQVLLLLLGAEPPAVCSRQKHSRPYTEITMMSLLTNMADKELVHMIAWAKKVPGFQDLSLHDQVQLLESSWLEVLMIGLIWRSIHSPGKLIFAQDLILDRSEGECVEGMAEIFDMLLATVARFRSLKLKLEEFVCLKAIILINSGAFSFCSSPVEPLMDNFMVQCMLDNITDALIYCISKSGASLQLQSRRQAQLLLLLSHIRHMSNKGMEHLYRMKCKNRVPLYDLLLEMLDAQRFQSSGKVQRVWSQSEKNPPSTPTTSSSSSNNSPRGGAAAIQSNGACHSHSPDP
chicken Estrogen Receptor (ESR1), ESR1 (gene 396099), sequence (P06212 whole entry, looked up, the tested form may be a part): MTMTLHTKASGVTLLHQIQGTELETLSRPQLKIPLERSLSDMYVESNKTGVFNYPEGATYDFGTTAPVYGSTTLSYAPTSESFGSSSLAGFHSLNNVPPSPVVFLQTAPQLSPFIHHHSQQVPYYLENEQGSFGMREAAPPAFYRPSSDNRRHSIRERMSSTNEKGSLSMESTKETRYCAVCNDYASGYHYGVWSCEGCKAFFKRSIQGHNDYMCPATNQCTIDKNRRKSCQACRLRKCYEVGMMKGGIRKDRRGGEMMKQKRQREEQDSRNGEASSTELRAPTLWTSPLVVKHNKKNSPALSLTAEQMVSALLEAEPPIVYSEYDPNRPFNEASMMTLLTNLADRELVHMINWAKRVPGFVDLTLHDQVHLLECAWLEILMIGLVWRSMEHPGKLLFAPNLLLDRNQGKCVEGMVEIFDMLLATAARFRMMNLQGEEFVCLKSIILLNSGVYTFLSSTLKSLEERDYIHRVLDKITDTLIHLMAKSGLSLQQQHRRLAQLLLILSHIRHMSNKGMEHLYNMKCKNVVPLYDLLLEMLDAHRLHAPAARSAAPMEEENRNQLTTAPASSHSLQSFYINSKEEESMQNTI

Regarding `CCCCSP(=O)(SCCCC)SCCCC`, the AC50 (as a rule, the concentration giving half of the maximal activity seen) in experiment [1] was 78.1 µM (active); in experiment [2], 67.1 µM (active); in experiment [3] it was 71.4 µM (active).
As to `C#CC(C)(C)NC(=O)c1cc(Cl)cc(Cl)c1`, the concentration at half-maximal activity (AC50) in experiment [4] was 26.4 µM (active); in experiment [6], 52.6 µM (active); in experiment [7] it was 56.3 µM (active); in experiment [2], 26.4 µM (active); in [10] it was 50 µM (active); in experiment [11] it was 64.3 µM (active). In addition, the call in [5], in [1], in [8], in experiment [9], in experiment [12] and in experiment [13] was inactive.
Consider `N#CSCSC#N`, for which the AC50 in [14] is 53.8 µM (active); in experiment [1], 7.42 µM (active); in [2], 7.39 µM (active); in experiment [3], 6.97 µM (active); in experiment [15], 20.5 µM (active); with AR (gene 367) [16], 11.7 µM (active).
Regarding `CCOC(=O)CC(SP(=O)(OC)OC)C(=O)OCC` (centres undefined), the outcome in experiment [14], in experiment [1], in experiment [2] and in [3] was inactive.
For `Cc1cc(C2CC2)nc(Nc2ccccc2)n1`, the AC50 is 75.6 µM (active) in [1], 64.2 µM (active) in [2] and 77.3 µM (active) in experiment [3].
For `CCC(=O)Nc1ccc(Cl)c(Cl)c1`, the molecule was classed as inactive in [14] and in experiment [1]. Also, the AC50 is 20.7 µM (active) in experiment [2] and 20 µM (active) in the experiment with AR (gene 367) [16].
On to `CNC(=O)ON=C(C)SC`, for which the call in experiment [1], in experiment [2] and in experiment [3] was inactive.
For `S=C1NCCN1`, the AC50 in [14] was 1.9 µM (active). The molecule was classed as inactive in [1], in [2] and in [3].
With `C=C(C)[C@H]1Cc2c(ccc3c2O[C@@H]2COc4cc(OC)c(OC)cc4[C@@H]2C3=O)O1`, the molecule was classed as inactive (in experiment [14]; in [3]; in the experiment with AR (gene 367) [17]). The AC50 in [1] is 0.284 µM (active); in experiment [2] it was 0.413 µM (active); in [15], 0.515 µM (active); with AR (gene 367) [16], 1.54 µM (active).
Turning to `CCOP(=O)(SC(C)CC)N1CCSC1=O` (centres undefined), the call in experiment [14] and in experiment [2] was inactive.
For the molecule `CCOP(=S)(OCC)OC(Cl)C(Cl)(Cl)Cl` (centres undefined), the result in experiment [14] was inactive. In addition, in experiment [3], the AC50 was 76.4 µM (active).
In the case of `COP(=O)(NC(C)=O)SC` (centres undefined), in experiment [14], the AC50 was 37.5 µM (active). Also, the outcome in [1], in [2] and in experiment [3] was inactive.
